The nature of assay [1]: qHTS for Inhibitors of Cell Surface uPA Generation: Validation Assay (AID 493164). Further: 0% is about no effect. The gist of the method: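 RAW 264.7 cells (4000/well) were plated overnight, then exposed for 18 h at 37 C, 5% CO2 to compounds in a 7-point 1:5 titration (2.45 nM–38.3 uM final). Intracellular ATP was read by ATP-Lite luminescence.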
The target in assay [2] is Galactokinase (Homo sapiens) (UniProt P51570). As to the kind of experiment: qHTS Validation Assay for Inhibitors of Human Galactokinase (GALK) (AID 493189). Further: 0% is about no effect. The method in brief: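 Inhibition was measured as remaining ATP, detected by luciferase luminescence after a 1 h room-temperature reaction. Final conditions: 5 nM GALK, 100 uM galactose, 35 uM ATP, pH 8.0 HEPES buffer.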
Background: Quantitative high-throughput screening tests each substance at several concentrations.

Assay [3] in a line: Validation screen for small molecules that induce DNA re-replication in SW480 colon adenocarcinoma cells (AID 504364). Further: 0% is about no effect. The method in brief:
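SW480 cells (250/well) exposed 48 h at 37 C, 5% CO2, then Hoechst-stained 40 min. Nuclear DNA content imaged by fluorescence scanning (405 nm excitation, 500-530 nm emission); re-replication scored as increased nuclei with elevated intensity.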

The target in assay [4] is Peptidyl-prolyl cis-trans isomerase NIMA-interacting 1 (Homo sapiens) (UniProt Q13526). As to the kind of experiment: qHTS Validation Assay to Find Inhibitors of Pin1 (AID 504536; active means well fitted inhibition curve with a large enough effect in the polarisation, with a control signal flat, not every such curve was filed as active; the % refers to the polarisation;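 further: 0% = full Pin1 enzyme wells and -100% = no-enzyme wells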). The method in brief: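 Fluorescence polarization competition: compounds (titration) displace HiFluor-488-labeled Pin1-1b peptide from Pin1 (0.3 uM final) in pH 7.5 HEPES buffer with DTT, 10 min at room temperature; %Activity normalized to no-enzyme wells, curves fitted.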

Assay [5] has as its target Phosphoglycerate kinase, glycosomal (Trypanosoma brucei brucei) (UniProt P07378). Kind of assay: qHTS Validation Assay to Find Inhibitors of Phosphoglycerate Kinase (AID 504547).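 Further: control wells lack PGK and mark full inhibition.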 The method in brief:
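PGK activity was coupled to GAPDH (100nM final), which generates the unstable substrate 1,3-bisphosphoglycerate in-well. Reactions ran 60 minutes at room temperature in 100mM TEA pH 7.6, 5mM MgCl2, 0.01% Tween-20, then Kinase-Glo Plus luminescence was read.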

Assay [6] addresses phosphoglycerate mutase (Leishmania major) (UniProt Q4Q090). As to the kind of experiment: qHTS Validation Assay to Find Inhibitors of Phosphoglycerate Mutase (AID 504548). Further: series mostly up to about 58 µM; on the % scale 0 is the no-effect control and ±100 the full control effect. The gist of the method:
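Lm PGAM at 1.25 nM final with substrate in 100 mM TEA pH 7.6, 5 mM MgCl2, 0.01% Tween-20; 45 min at room temperature. Kinase-GloPlus added, 10 min, end-point luminescence read.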

The target in assay [7] is Ubiquitin carboxyl-terminal hydrolase 1 (Homo sapiens) (UniProt O94782). As to the kind of experiment: Inhibitors of USP1/UAF1: Pilot qHTS (AID 504865).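 Further: rhodamine fluorescence freed from ubiquitin-rhodamine substrate followed over time; top concentration of the series differs between compounds; on the % scale 0 is the no-effect control and ±100 the full control effect; nearly all actives have a fitted effect of over 35% in size.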 The gist of the method:
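Deubiquitinase activity followed as kinetic rhodamine fluorescence release from 150 nM Ub-Rho. 1 nM USP1/UAF1 with compound, after 15 min room-temperature preincubation, in HEPES pH 7.8 buffer containing TCEP, EDTA, BSA and Tween-20.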

Assay [8] deals with DNA dC->dU-editing enzyme APOBEC-3G (Homo sapiens) (UniProt Q9HC16). Kind of assay: qHTS for inhibitors of Vif-A3G interactions: Validation (AID 588379). Further: 0% is about no effect. The method in brief: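 HeLa cells stably expressing Vif and A3G-eYFP, 700 cells/well, incubated overnight at 37 deg C, then exposed to compound overnight at 37 deg C. Inhibition of Vif-mediated degradation read as increased yellow fluorescence (Ex 488/Em 500-530) by laser-scanning cytometry.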

Assay [9] can be described thus: qHTS for Inhibitors of ATXN expression: Validation of Cytotoxic Assay (AID 588349). Further: on the % scale 0 is the no-effect control and ±100 the full control effect. The method in brief: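 HEK293 cells treated with titrated compound for 72 hr at 37 degrees C; viability read as intracellular ATP by CellTiter Glo luminescence.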
Assay [10] can be described thus: Nrf2 qHTS screen for inhibitors: Validation (AID 493153; active means well fitted inhibition curve with a large enough effect in the main read-out, with a control signal flat, not every such curve was filed as active). The note with it: Potency: luciferase luminescence; viability change: measured here: cytotoxicity max response. The method in brief:
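A549 cells carrying ARE-firefly luciferase reporter, 5000 cells/well in 5% FBS OPTI-MEM, treated with compound over a concentration series for 18-24 h at 37 C. Luciferase luminescence gave Nrf2 activity; CellTiter-Fluor fluorescence gave viability.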

Assay [11] concerns the target Bile acid receptor (Homo sapiens) (UniProt Q96RI1). As to the kind of experiment: qHTS assay for small molecule antagonists of farnesoid X receptor signaling (AID 588526; calls by dose curve; further: on the % scale 0 is the no-effect control and ±100 the full control effect). The gist of the method:
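Antagonist mode: titrated compounds tested against chenodeoxycholic acid stimulation (normalized to 50 uM CDCA and DMSO) in GeneBLAzer HEK293T cells for 16 h. Beta-lactamase read by CCF4 fluorescence; IC50 from Hill fits.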

The target in assay [12] is Glucocorticoid receptor (Homo sapiens) (UniProt P04150). As to the kind of experiment: qHTS assay for small molecule agonists of glucocorticoid receptor signaling (AID 588532; active means well fitted curve in the direction sought with a large enough effect in the signal ratio, with a control signal flat; the % refers to the signal ratio;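 further: 100% = dexamethasone at 0.1 µM and 0% = DMSO only wells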). The note with it: HeLa MMTV-bla, beta-lactamase ratio, agonist, 18 h; stronger effect = higher value; percent of dexamethasone control, DMSO zero. The method in brief:
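HeLa GRE-bla reporter cells; 18 h compound exposure at 37 C; 2 h CCF4 loading at room temperature; fluorescence at 460 and 530 nm; EC50 by Hill equation.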

Assay [13] can be described thus: qHTS assay for small molecule antagonists of peroxisome proliferator-activated receptor delta signaling (AID 588535; active means well fitted inhibition curve with a large enough effect in the signal ratio, with a control signal flat, not every such curve was filed as active; the % refers to the signal ratio;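 on max response: cells co-treated with a PPAR-delta agonist as stimulator during compound exposure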). The note with it: HEK293T PPARd-UAS-bla, beta-lactamase FRET ratio, 18 h; 460 nm channel. The method in brief:
(§1)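 Antagonist-mode beta-lactamase reporter (GeneBLAzer PPAR-delta-UAS-bla) in HEK293T cells, 2% charcoal/dextran FBS, 4000 cells/well. Compound titrations, 18 h at 37 C; CCF4 ratio read, IC50 and efficacy from Hill fits.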

For assay [14], the target named is Peroxisome proliferator-activated receptor delta (Homo sapiens) (UniProt Q03181). Described as above. The gist of the method:
as §1

Assay [15] deals with Peroxisome proliferator-activated receptor gamma (Homo sapiens) (UniProt P37231). Kind of assay: qHTS assay for small molecule agonists of peroxisome proliferator-activated receptor gamma signaling (AID 588536; active means well fitted curve in the direction sought with a large enough effect in the signal ratio, with a control signal flat, not every such curve was filed as active; the % refers to the signal ratio;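 further: 0% = DMSO basal wells and 100% = rosiglitazone at 2 µM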). The gist of the method: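 GeneBLAzer PPAR-gamma-UAS-bla HEK293 cells in 1% charcoal/dextran-treated FBS medium were treated 16 h at 37 C with compounds. Beta-lactamase activity was read by CCF4 ratio (460/530 nm). Response was normalized to 2 uM rosiglitazone (100%) and DMSO, then Hill-fitted for EC50 and efficacy.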

A short description of assay [16]: qHTS for Inhibitors of ATXN expression: Validation (AID 588378). Further: nearly all actives have a fitted effect of over 75% in size. Further: potency means the concentration at half of the fitted maximal effect. The gist of the method: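 Luciferase luminescence (Bright-Glo) from an ATXN2-FFLuc HEK293 line after 24 h compound exposure at 37 °C, preceded by a CellTiter-Fluor fluorescence viability read. Serial dilutions of a reference ATXN2 inhibitor and a luciferase inhibitor served as controls.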

Each structure is given as a SMILES string. Several values for one entry are separate records, joined by “and”; a condition that tells them apart may be missing. Equal values may be shown once. Records with an inconclusive call do not appear. Activity calls are given as the source filed them. Unless noted, the call rests on the fitted dose curve; in most records, active means well fitted curve in the direction sought with a large enough effect; inconclusive means small, poorly fitted or top-dose-only effect, or another doubt; inactive means no such curve, though single readings can be large; an effect the other way counts as inactive or inconclusive.

Chain of Phosphoglycerate kinase, glycosomal (Trypanosoma brucei brucei) (P07378 whole entry, looked up): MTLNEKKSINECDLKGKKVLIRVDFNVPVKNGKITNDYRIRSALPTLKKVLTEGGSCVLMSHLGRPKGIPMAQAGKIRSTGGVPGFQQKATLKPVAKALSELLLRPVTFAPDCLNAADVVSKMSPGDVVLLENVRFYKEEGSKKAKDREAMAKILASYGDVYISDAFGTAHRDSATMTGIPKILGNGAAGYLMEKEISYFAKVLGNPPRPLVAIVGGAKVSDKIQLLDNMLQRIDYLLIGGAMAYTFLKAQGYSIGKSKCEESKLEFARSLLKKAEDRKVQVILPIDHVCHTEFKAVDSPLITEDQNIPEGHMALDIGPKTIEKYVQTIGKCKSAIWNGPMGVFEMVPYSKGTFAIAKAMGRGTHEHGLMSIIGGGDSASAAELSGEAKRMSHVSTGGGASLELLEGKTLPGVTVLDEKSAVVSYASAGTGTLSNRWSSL
Chain of phosphoglycerate mutase (Leishmania major) (Q4Q090 1-553): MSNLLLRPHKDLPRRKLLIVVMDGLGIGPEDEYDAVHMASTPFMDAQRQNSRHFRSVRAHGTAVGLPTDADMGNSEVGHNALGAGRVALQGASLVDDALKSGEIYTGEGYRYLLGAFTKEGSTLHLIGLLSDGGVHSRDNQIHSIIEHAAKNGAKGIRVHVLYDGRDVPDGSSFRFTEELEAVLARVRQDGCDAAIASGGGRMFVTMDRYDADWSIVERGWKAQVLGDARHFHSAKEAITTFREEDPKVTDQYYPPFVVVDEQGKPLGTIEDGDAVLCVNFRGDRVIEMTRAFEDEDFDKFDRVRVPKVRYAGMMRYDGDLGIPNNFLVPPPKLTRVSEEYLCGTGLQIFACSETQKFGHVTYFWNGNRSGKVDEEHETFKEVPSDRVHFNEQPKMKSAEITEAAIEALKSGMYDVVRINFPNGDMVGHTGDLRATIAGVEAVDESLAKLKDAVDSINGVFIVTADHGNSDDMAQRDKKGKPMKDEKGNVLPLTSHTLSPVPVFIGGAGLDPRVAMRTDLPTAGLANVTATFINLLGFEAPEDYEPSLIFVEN
Chain of DNA dC->dU-editing enzyme APOBEC-3G (Homo sapiens) (Q9HC16 whole entry, looked up): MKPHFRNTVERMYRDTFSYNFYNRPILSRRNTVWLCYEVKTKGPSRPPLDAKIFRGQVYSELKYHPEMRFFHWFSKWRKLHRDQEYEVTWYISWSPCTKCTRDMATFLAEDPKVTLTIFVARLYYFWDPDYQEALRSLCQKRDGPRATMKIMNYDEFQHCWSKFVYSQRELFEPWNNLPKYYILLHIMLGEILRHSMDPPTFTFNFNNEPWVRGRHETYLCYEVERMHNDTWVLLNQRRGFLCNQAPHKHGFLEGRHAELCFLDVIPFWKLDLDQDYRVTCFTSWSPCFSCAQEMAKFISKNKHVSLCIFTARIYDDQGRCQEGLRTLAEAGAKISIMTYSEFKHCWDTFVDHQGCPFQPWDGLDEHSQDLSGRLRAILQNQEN
Chain of Ubiquitin carboxyl-terminal hydrolase 1 (Homo sapiens) (O94782 whole entry, looked up): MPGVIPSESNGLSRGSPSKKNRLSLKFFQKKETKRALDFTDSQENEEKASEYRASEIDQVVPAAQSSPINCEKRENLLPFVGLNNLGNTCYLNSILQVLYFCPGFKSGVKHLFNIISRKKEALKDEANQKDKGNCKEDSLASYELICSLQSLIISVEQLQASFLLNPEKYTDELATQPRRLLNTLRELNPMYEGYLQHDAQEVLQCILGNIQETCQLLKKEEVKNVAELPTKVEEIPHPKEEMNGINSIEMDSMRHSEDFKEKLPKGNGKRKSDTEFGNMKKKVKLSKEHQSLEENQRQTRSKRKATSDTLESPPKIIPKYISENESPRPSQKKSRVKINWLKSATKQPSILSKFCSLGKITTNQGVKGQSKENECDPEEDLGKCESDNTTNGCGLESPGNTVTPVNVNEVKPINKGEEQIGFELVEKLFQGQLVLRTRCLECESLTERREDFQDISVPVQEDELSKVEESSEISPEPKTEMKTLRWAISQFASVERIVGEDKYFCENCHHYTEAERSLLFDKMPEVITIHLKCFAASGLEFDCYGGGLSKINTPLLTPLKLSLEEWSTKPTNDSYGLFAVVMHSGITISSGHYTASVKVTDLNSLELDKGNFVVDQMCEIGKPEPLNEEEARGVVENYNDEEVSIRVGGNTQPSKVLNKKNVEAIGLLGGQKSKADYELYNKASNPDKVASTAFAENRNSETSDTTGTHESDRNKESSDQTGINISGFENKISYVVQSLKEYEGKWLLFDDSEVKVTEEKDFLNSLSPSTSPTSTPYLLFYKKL
Chain of Peptidyl-prolyl cis-trans isomerase NIMA-interacting 1 (Homo sapiens) (Q13526 whole entry, looked up): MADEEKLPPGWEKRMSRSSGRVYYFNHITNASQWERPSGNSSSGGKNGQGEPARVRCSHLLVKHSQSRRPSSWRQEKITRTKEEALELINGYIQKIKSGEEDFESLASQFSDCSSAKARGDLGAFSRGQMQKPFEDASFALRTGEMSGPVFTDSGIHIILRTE
Chain of Galactokinase (Homo sapiens) (P51570 whole entry, looked up): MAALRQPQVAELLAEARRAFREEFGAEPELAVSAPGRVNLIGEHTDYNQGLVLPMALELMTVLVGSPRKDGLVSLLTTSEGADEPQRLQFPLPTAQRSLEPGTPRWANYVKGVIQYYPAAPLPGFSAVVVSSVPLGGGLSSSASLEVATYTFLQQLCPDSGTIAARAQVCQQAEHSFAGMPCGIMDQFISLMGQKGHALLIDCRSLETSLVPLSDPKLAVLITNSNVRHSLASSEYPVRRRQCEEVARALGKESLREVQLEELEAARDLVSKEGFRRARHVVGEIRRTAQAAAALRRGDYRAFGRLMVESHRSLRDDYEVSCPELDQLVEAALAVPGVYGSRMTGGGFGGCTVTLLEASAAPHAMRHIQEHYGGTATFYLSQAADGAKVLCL
Chain of Peroxisome proliferator-activated receptor gamma (Homo sapiens) (P37231 whole entry, looked up): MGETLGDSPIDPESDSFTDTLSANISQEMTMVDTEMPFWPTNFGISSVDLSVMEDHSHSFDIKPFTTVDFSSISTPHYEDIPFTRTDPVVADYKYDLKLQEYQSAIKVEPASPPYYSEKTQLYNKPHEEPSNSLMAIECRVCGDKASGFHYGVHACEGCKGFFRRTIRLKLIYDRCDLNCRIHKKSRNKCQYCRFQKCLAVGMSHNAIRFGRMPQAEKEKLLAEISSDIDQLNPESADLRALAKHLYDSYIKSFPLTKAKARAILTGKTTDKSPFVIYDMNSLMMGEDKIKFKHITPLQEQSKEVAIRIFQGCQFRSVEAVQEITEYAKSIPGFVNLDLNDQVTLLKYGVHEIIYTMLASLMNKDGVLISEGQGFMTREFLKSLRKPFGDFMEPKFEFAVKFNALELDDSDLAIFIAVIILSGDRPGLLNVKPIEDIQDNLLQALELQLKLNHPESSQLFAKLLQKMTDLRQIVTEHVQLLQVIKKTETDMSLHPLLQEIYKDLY
Chain of Bile acid receptor (Homo sapiens) (Q96RI1 whole entry, looked up): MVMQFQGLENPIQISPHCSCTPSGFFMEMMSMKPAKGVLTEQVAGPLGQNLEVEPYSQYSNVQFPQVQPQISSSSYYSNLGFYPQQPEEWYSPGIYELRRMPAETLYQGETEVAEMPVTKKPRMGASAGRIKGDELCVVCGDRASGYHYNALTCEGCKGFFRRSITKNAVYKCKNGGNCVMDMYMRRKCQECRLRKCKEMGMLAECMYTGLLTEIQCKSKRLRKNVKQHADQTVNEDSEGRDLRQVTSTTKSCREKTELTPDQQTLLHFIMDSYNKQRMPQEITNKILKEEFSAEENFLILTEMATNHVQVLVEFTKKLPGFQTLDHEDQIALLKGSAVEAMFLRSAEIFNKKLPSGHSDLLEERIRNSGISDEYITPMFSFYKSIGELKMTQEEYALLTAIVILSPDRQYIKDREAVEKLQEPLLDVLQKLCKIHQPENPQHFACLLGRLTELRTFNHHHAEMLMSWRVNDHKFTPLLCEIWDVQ
Chain of Glucocorticoid receptor (Homo sapiens) (P04150 whole entry, looked up): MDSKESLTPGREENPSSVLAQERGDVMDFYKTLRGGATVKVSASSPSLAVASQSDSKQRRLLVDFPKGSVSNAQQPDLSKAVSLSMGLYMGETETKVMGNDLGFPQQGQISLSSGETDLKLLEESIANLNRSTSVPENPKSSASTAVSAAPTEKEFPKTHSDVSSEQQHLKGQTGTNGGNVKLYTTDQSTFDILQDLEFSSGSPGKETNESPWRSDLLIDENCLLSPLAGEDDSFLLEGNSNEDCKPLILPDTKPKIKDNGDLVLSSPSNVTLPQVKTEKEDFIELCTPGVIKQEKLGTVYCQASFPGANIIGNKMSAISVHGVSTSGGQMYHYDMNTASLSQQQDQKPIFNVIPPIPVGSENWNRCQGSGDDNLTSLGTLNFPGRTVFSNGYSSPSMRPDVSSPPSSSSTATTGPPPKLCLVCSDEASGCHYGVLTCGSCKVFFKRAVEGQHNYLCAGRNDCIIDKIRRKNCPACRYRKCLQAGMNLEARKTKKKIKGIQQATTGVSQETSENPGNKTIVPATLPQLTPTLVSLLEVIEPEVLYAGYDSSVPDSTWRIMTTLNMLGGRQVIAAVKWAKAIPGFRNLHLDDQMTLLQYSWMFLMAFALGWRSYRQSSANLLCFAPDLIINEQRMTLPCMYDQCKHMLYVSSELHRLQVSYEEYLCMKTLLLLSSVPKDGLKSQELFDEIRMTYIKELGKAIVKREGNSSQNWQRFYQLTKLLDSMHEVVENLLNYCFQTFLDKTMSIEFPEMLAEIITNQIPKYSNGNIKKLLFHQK
Chain of Peroxisome proliferator-activated receptor delta (Homo sapiens) (Q03181 whole entry, looked up): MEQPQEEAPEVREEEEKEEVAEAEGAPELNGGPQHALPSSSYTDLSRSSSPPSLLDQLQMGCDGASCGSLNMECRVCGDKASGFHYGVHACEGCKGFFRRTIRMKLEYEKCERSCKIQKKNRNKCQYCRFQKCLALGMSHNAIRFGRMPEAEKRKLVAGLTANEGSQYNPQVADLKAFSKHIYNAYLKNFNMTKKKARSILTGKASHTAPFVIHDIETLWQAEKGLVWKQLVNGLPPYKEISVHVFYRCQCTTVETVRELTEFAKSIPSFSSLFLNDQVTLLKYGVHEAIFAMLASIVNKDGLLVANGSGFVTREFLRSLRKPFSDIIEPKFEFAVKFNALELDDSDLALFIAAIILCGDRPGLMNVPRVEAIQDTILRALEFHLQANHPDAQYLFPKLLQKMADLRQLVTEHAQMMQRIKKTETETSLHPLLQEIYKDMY

Regarding `Cc1cc(N)c2ccccc2[n+]1CCCCCCCCCC[n+]1c(C)cc(N)c2ccccc21`, the compound was called inactive in assay [1], in [2], in [3], in assay [4], in [5] and in [6]. In addition, in assay [8], the call was inactive. Also, the Potency entry in assay [7] was “inactive”.

Take `CNCCCC1c2ccccc2C=Cc2ccccc21`: the compound was called inactive in assay [1], in [2], in assay [3], in [4], in assay [5] and in [6]. Also, the Potency result in assay [7] and in [9] was “inactive” each time.

`OCc1cc(C(O)CNCCCCCCOCCCCc2ccccc2)ccc1O` (stereo not given): the compound was called inactive in [1], in assay [2], in [3], in assay [4], in [5] and in assay [6]. In addition, the Potency result in [7] is “inactive”.

Regarding `CN(C)CCCN1c2ccccc2Sc2ccc(Cl)cc21`, the Potency entry in [10] and in assay [7] was “inactive” each time. For the same compound, the viability change in [10] was 4.06%. Further, the compound was called inactive in assay [1], in assay [2], in assay [4], in [5], in assay [6] and in [11]. Also, the compound was called inactive in [14] and in [15]. Moreover, the activation in assay [12] is 7.77% (inactive). Also, the max response in assay [13] is -54.6%.

As for `CNCCC(Oc1ccc(C(F)(F)F)cc1)c1ccccc1` (stereo not given), the compound was called inactive in assay [1], in [2], in assay [3], in assay [4], in assay [5] and in [6]. Moreover, the Potency result in assay [7] was “inactive”.

On to `CC1=C(CC(=O)O)c2cc(F)ccc2/C1=C\c1ccc(S(C)(=O)=O)cc1`, for which the compound was called inactive in [1], in assay [2], in assay [3], in assay [4], in assay [5] and in [6]. Also, the Potency result in assay [7], in [9] and in assay [16] was “inactive” in each case.

For `CC(C)(C)c1onc(OCP(=O)(O)O)c1CC(N)C(=O)O` (stereo not given), the Potency result in assay [10], in assay [7], in assay [9] and in assay [16] was “inactive” throughout. Further, the viability change in assay [10] is 4.09% and -1.93%. Also, the result in assay [1], in assay [2], in assay [3], in assay [4], in assay [5] and in assay [6] was inactive.

As for `N=c1c[n+](N2CCOCC2)[n-]o1`, the compound was classed as inactive in assay [1], in assay [2], in [3], in assay [4], in [5] and in assay [6]. The Potency entry in assay [7], in assay [9] and in assay [16] was “inactive” each time.

`CC(CN1c2ccccc2Sc2ccccc21)N(C)C` (stereo not given): the Potency entry in [10] and in assay [7] was “inactive” throughout. In assay [10], the viability change came to 5.51%. The result in assay [1], in [2], in assay [3], in assay [4], in assay [5] and in [6] was inactive. Also, in [16], the Potency was 17.8 µM (active).

On to `CC(C)NC[C@H](O)c1ccc(O)c(O)c1`, for which the Potency entry in [10], in [7] and in [9] was “inactive” throughout. Moreover, the viability change in assay [10] was 2.86% and 6.15%. Moreover, the call in [1], in assay [2], in assay [3], in assay [4], in [5] and in assay [6] was inactive. Moreover, the outcome in assay [8] was inactive.

In the case of `COc1ccc(Cl)cc1C(=O)NCCc1ccc(S(=O)(=O)NC(=O)NC2CCCCC2)cc1`, the outcome in [1], in [2], in [3], in assay [4], in assay [5] and in assay [6] was inactive. The result in assay [8], in [11] and in assay [15] was inactive. The Potency result in [7], in [9] and in assay [16] was “inactive” in each case.

These data come from PubChem BioAssay (NCATS).
